# From PubChem BioAssay (NCI)
# About 83,000 compounds went through this panel and 20% of them were active in at least one assay; those are over-represented in the sample as a whole.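 Cells were grown in 96-well plates and exposed to the test compound at a single concentration for 48 hours; results are reported as percent growth, with values below 10 considered active.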 Unmarked numbers belong to inactive results. Calls of active or inactive are those of the source.
# Test system: 786-0 renal
# Test: NCI-60 one-dose screen, 48 h (100 = growth as untreated, 0 = no growth, -100 = all killed)
# Conditions: 10 µM unless noted
row,Structure (SMILES),growth
1,C/C(CCC(=O)O)=N/Nc1ccc([N+](=O)[O-])cc1,45.7%
2,Nc1nc2c(c3ncncc13)C(c1cccc(C(F)(F)F)c1)Cc1ncncc1-2 (stereo not drawn),28.5%
3,COc1ccc(-c2nc(SCC(C)C)nc(Nc3ccc([N+](=O)[O-])cc3)c2C#N)cc1,94.7%
4,Nc1nc2c(c3cnccc13)C(c1cccc(Cl)c1)Cc1cnccc1-2 (stereo not drawn),19.6%
5,CCCCCSc1ccc2nc(NC(=O)OCCC)sc2c1,31.1%
6,CCCCCSc1ccc2nc(NC(=O)OCC)sc2c1,33.6%
7,Cc1c(Cc2ccccc2)c(=O)oc2c(C)c(OCc3n[nH]c(=S)o3)ccc12,68.9%
8,CCOC(=O)c1c(C)oc2ncnc(Nc3ccc(C(=O)NCCc4ccccc4)cc3)c12,74.9%
9,C=C(C)[C@@H]1CC[C@]2(COC(=O)c3ccccc3C(=O)O)CC[C@]3(C)[C@H](CC[C@@H]4[C@@]5(C)CCCNC(C)(C)[C@@H]5CC[C@]43C)[C@@H]12,84.4%
10,O=C(CCCC(=O)Nc1ccc(Cn2nnc3cc(Cl)c(Cl)cc32)cc1)Nc1ccc(CN2N=NC3C=C(Cl)C(Cl)=CC32)cc1 (stereo not drawn),85.3%
11,CCS(=O)(=O)OCCO[C@H]1Cc2cc3ccc(=O)oc3cc2OC1(C)C,106%
12,O=C1Nc2ccccc2/C1=C/c1cn(CC(O)Cn2cc(/C=C3\C(=O)Nc4ccccc43)c3ccccc32)c2ccccc12 (stereo not drawn),-70.9% (active)
13,COC(=O)Nc1nc2ccc(C(=O)c3ccccc3N(C)C3COC3)cc2[nH]1,34.4%
